Dicer inh: human Dicer pre-microRNA cleavage inhibition; cat-ELCCA pre-miR-21 Dicer processing, chemiluminescence; active compounds read high; z-score at 25 µM; Q9UPY3; 6% of 47,000 active; AID 1347074; in the data active means z-score above about 3, passing the limit was not always enough;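 further: plate controls were vehicle for no effect and no enzyme for full effect; higher signal means more uncleaved substrate so more Dicer inhibition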
Target sequence (Q9UPY3 whole entry, looked up): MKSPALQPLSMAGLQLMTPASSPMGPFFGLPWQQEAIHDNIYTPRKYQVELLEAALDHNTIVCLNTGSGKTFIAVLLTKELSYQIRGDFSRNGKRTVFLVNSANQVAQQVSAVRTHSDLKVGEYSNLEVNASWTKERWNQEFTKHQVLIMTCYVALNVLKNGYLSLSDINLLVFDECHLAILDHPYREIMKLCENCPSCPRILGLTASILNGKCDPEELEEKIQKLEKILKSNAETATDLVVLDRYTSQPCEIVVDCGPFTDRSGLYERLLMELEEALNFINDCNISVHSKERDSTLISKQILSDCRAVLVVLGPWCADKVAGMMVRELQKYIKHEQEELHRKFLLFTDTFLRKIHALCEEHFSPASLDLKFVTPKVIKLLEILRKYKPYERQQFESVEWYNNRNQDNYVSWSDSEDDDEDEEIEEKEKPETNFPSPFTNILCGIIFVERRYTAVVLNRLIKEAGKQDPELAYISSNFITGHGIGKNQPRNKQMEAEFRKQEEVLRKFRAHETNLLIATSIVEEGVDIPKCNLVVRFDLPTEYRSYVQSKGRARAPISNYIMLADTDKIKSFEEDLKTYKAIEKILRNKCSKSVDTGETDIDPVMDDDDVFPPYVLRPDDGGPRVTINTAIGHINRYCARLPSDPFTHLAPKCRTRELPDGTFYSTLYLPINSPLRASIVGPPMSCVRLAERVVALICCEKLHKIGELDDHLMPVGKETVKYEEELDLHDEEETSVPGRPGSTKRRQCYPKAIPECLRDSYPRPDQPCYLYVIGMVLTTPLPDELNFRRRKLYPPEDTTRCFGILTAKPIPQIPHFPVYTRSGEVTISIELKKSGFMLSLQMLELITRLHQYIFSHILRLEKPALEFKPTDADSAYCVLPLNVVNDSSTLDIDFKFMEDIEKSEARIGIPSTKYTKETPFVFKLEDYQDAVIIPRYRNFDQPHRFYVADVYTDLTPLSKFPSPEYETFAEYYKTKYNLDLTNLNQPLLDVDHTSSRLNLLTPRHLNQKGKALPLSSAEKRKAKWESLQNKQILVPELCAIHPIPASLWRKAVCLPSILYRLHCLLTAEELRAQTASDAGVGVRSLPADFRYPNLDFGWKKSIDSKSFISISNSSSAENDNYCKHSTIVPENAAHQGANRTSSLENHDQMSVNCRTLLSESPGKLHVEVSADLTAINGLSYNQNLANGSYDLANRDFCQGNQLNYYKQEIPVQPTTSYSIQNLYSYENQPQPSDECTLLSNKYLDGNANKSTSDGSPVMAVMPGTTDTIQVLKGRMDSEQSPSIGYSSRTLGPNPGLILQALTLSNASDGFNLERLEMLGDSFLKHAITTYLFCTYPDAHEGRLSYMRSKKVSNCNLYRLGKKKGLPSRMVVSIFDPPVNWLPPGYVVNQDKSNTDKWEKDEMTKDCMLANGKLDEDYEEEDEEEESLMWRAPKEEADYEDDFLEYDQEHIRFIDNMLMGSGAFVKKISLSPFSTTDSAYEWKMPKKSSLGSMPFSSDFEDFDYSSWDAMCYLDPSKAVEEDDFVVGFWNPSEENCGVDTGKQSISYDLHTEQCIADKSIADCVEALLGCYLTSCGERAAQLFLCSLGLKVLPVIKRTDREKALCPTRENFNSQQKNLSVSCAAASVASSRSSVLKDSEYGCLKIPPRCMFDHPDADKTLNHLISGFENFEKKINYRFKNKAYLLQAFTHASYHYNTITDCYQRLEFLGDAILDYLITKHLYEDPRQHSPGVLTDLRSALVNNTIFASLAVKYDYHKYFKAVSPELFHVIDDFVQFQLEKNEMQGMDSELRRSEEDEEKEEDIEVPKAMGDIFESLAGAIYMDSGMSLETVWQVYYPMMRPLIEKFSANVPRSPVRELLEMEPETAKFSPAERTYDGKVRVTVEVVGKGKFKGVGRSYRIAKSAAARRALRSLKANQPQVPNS
Active calls of the source: *. Many of the other results were omitted from the sample, so hits are more common in it than they were.

SMILES	Dicer inh
O=C(CSc1nc(-c2cccs2)cc(C(F)(F)F)n1)NCc1ccco1	0.51
CC(C)COC(=O)c1ccc2c(c1)C1C=CCC1C(c1ccc(F)cc1)N2 (centres undefined)	0.97
N=C(N)SCc1c(F)cccc1Cl	0.92
O=C1c2ccccc2C(=O)C1(Nc1ccc(Cl)c(Cl)c1)c1ccccc1	-0.91
CC(C)C[C@H](NC(=O)OC(C)(C)C)C(=O)OCc1ccc(CC(=O)O)cc1	3
O=C(O)CSc1nc2ccccc2s1	-1.8
c1ccc(-c2csc(NN=C3C4CC5CC(C4)CC3C5)n2)cc1	0.85
CC(C)(C)c1ccc2c(c1)CN(c1cccc(C(=O)O)c1)CO2	-0.89
Cc1ccc(-c2n[nH]c(=O)c3ccccc23)cc1S(=O)(=O)NC(C)C	3.58*
OCCCCn1c(-c2ccccc2)nc2ccccc21	-0.69
CCCSc1ncccc1C(=O)Nc1cc(C)no1	-0.48
O=C(Nc1cccc2nsnc12)c1cccs1	-0.16
O=C(Nc1ccccc1)N1CCSCC1	1.61
CCOC(=O)C1C2C=CC3(CN(Cc4ccc(C)cc4)C(=O)C13)O2 (centres undefined)	2.95
CC(C)N1CN(CCc2ccccc2)c2nc3ccccc3n2C1	-0.22
Cc1ccc(Nc2nc(-c3ccccc3)cs2)nc1	2.06
CCCC1C2C(=O)N(c3ccccc3)C(=O)C2ON1c1ccc(Cl)c(Cl)c1 (centres undefined)	7.22*
Ic1ccc(I)s1	0.2
Clc1cc2nc3c(nc2cc1Cl)CCCC3	0.98
CN1c2ccsc2C(=O)/C(=N\Nc2ccccc2Cl)S1(=O)=O	0.02
CN(C)/C=C/C(=O)c1csc2ccccc12	3.53*
CCCC(=O)N(c1ccc2oc(=O)sc2c1)S(=O)(=O)c1cccs1	-1.13
CC1=CC(C)(C)N(C(=O)Nc2ccccc2)c2ccccc21	3.47*
O=C1CC(N2CCN(c3ccc(O)cc3)CC2)C(=O)N1c1ccccc1 (centres undefined)	-1.45
O=C(CC1(O)C(=O)N(CCc2ccccc2)c2ccc(Br)cc21)c1cccs1 (centres undefined)	3
SMILES	Dicer inh
Cc1ccc(C2Nc3ccccc3NC3=C2C(=O)CC(c2ccc4c(c2)OCO4)C3)s1 (centres undefined)	5.42*
Cc1ccc(-c2nnc3c4ccccc4c(C)nn23)cc1S(=O)(=O)NC(C)(C)C	1.11
Nc1nc2nc(N3CCOCC3)[nH]c2c(=O)[nH]1	-0.4
CC(C)(C)c1ccc2c(c1)CN(c1ccc(F)cc1)CO2	6.26*
CCOC(=O)c1ccc2nc(C(F)(F)F)cc(N3CCN(c4ccccc4)CC3)c2c1	0.64
CC1(C)NC(=O)N(CC(O)COc2ccc(Br)cc2)C1=O (centres undefined)	3.14*
O=c1cc(-c2cc(C(F)(F)F)cc(C(F)(F)F)c2)nc2cc(-c3ccccc3)[nH]n12	1.65
CCN(CC)S(=O)(=O)c1ccc(Br)c2nsnc12	4.64
CCOCCOC(=O)C1=C(C)NC2=C(C(=O)CC(c3cccs3)C2)C1c1ccc(O)c(OC)c1 (centres undefined)	5.03*
Cc1ccc2ncnc(Nc3ccc(Cl)cc3)c2c1	-0.33
CCc1ccc(-c2nc3cc(NS(=O)(=O)c4ccccc4)ccc3o2)cc1	1.96
C/C(=N\N=C(/N)SCc1cc(F)cc2c1OCOC2)c1ccc(C)nc1	-1.29
O=C(O)CN1CC(=O)Oc2ccccc21	-1.86
COc1cc(C(=O)NC2CCCCC2)cc(OC)c1OC	-2.52
Nc1cc(Cl)ccc1Oc1ccccc1	2.68
CSc1c(C#N)c(-c2cccs2)nn1C(=O)C(Cl)(Cl)Cl	-0.71
CC1=CC(c2ccc(Cl)cc2)n2nc(NC(=O)c3ccco3)nc2N1 (centres undefined)	9.83*
CCn1c[n+](CC(O)COc2ccc(OC)cc2)c2ccccc21 (centres undefined)	-0.01
CCOc1cc(C2C(C(=O)OC3CCCC3)=C(C)NC3=C2C(=O)CCC3)cc(Br)c1O (centres undefined)	1.74
CO[C@@H]1O[C@H](COC(C)=O)[C@@H](OC(C)=O)[C@H](OC(C)=O)[C@H]1OC(C)=O	-0.45
O=C(/C=C/Sc1ccccn1)c1cccc(Br)c1	-2.35
S=C(N/N=C/c1[nH]ncc1Br)Nc1ccccc1	4.15*
Cc1ccc(CSC2=NCCCN2)cc1	1.11
COc1ccc(C2C3=C(CC(C)(C)CC3=O)Nc3c2ccc2ccccc32)cc1OC (centres undefined)	-0.42
O=C1CSC(=O)N1C(c1ccccc1)(c1ccccc1)c1ccccc1	4.53*
SMILES	Dicer inh
CCOc1ccc(Cc2c(C)nc(N)[nH]c2=O)cc1	-0.32
Cc1cc(C=C2C(=O)NC(=S)NC2=O)cc(C)c1O	-1.62
CC(C)S(=O)(=O)c1csc(C(N)=O)c1Cl	-1.97
CCCCc1ccc(-n2nc3ccc(N)cc3n2)cc1	-1.02
CSc1nsc(SCC(=O)NCc2ccco2)n1	-0.97
COCCCN1C(=O)C(=O)/C(=C(\O)c2ccccc2)C12C(=O)N(C)c1ccccc12 (centres undefined)	3.9*
Cc1ccc(C2OC3(C(=O)c4ccccc4C3=O)C3C(=O)N(Cc4ccccc4)C(=O)C23)cc1 (centres undefined)	-1.41
Cc1c(Cl)cccc1Nc1nc(C(C)(C)C)cs1	-1.95
c1ccc(CCNCCN2CCOCC2)cc1	1.33
c1nc2c3c4c(sc3ncn2n1)CCC4	1.2
CCSc1nnc2c(n1)OC(c1ccccc1C)N(C(C)=O)c1ccccc1-2 (centres undefined)	1.11
CCCOc1ccccc1C1C(C(=O)OCC)=C(C)NC2=C1C(=O)CC(c1ccccc1)C2 (centres undefined)	0.08
O=[N+]([O-])c1ccc2c(c1)ncn2-c1ccccc1	1.69
Cc1ccnc(Nc2nc(-c3ccc(O)c(O)c3)cs2)c1	3.86*
CCN(CC)CC(=O)NN1CC(=O)N(c2cccc(Cl)c2)CC1=O	-0.21
CCOC(=O)c1nnn2c1nc(N1CCN(C)CC1)c1ccccc12	-0.68
O=C1C(=O)N(CCCN2CCOCC2)C(c2ccccc2)/C1=C(\O)c1ccccc1 (centres undefined)	0.77
Cc1cc(N=CN(C)C)c2ccccc2n1	-1.68
CCOC(=O)C(NC(C)=O)(Nc1cccc(C)n1)C(F)(F)F (centres undefined)	-1.38
CC(C)(C)C(=O)c1cn(CC(=O)O)c2ccccc12	0.33
CC(=O)OCCn1c(=O)[nH]c(=O)c2nsnc21	-0.17
COc1ccc(C(C#N)=C(SC)SC)cc1	-0.8

Screens (PubChem BioAssay)
